HT1080-NT tox – kills 2HG-producing HT-1080-NT fibrosarcoma cells | 360,000 compounds, 1.6% hits | Potency, µM (series often up to 46.1 µM), hits mostly cytotoxic | HT-1080-NT fibrosarcoma viability, CellTiter-Glo ATP luminescence, 48 h;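 also: NT is the 2HG producing partner of a matched IDH1 knockdown line; nearly all actives have a fitted effect of over 55% in size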
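Viability of the 2HG-overproducing fibrosarcoma line after 48 hours of compound exposure at 37 degrees C was determined by luminescence with CellTiter-Glo, and concentration-effect curves were then fitted and categorized.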
KB-3-1 cytotox – kills parental KB-3-1 adenocarcinoma cells; KB-3-1 viability, CellTiter-Glo ATP luminescence, 72 h; Potency, µM (series often up to 46.1 µM), usual class: cytotoxic; 400,000 compounds, 1.4% hits; AID 1347075; also: nearly all actives have a fitted effect of over 60% in size
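Viability of parental KB-3-1 cells, measured by CellTiter-Glo luminescence, followed a 72 h incubation at 37 °C with pinned compounds in phenol-red-free DMEM containing 10% FBS.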
HT1080 IDH1KD tx – HT-1080 IDH1 knockdown cell toxicity (counter line). HT-1080 IDH1 knockdown viability, ATP luminescence, 48 h. Potency, µM (titrated, usually from 46.1 µM), actives largely listed as cytotoxic. 360,000 compounds, 2% hits. AID 686971
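Viability of IDH1-knockdown HT-1080 fibrosarcoma cells was assessed by CellTiter-Glo after 48 h at 37 °C with titrated compound; concentration-effect curves were classified by fit quality and response size.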
MCF10A rerep – induces DNA re-replication in MCF 10a normal breast cells; MCF 10A DNA re-replication, Hoechst nuclear intensity, 48 h; Potency, µM (series often up to 46.1 µM), actives largely listed as activators; 350,000 compounds, 2.9% hits; also: nearly all actives have a fitted effect of over 50% in size
SW480 rerep – DNA re-replication induction in SW480 cells | Potency, µM (doses to about 46.1 µM), usual class: activators | SW480 DNA re-replication, Hoechst DNA content imaging, 48 h | 340,000 compounds, 1.8% hits | AID 624297; also: nearly all actives have a fitted effect of over 55% in size
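Per well, 250 cells were exposed to pinned compound for 48 hr. Nuclear DNA was visualised with Hoechst (40 min, 37 C) and total object intensity recorded by fluorescence scanning.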
KB-V1 cytotox – kills drug-selected multidrug resistant KB-V1 cells. KB-V1 MDR cells viability, CellTiter-Glo, 72 h. Potency, µM (highest dose often 46.1 µM), hits mostly cytotoxic. 400,000 compounds, 3.4% hits. AID 1347076; also: nearly all actives have a fitted effect of over 60% in size
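Cytotoxicity toward P-gp-expressing KB-V1 cells was determined as loss of CellTiter-Glo luminescence after 72 h at 37 degrees C. Compounds were tested in quantitative HTS format across a concentration range, with curves fitted to normalized data.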
Hits are given with their value; [ ] = dose if it differs, or a comment. This is a sample that favours compounds with a hit; in the whole collection about 7.9% have one here. Calls follow the shape of the dose curve; as a rule, active = well fitted curve in the direction sought with a large enough effect; inconclusive = small, poorly fitted or top-dose-only effect, or another doubt; inactive = no such curve, though single readings can be large; an effect the other way counts as inactive or inconclusive.

What do the screens show for `CCn1c(COc2ccccc2)nnc1SCC(=O)Nc1cc(C)ccc1OC`?
HT1080-NT tox: inactive; KB-3-1 cytotox: inactive; HT1080 IDH1KD tx: inactive; MCF10A rerep: inactive; SW480 rerep: inactive; KB-V1 cytotox: 14.6µM

Results for O=C(CC(SCCO)c1ccc(F)cc1)c1ccco1 (configuration not stated) ?
HT1080-NT tox: inactive; KB-3-1 cytotox: inactive; HT1080 IDH1KD tx: inactive; MCF10A rerep: 21µM; SW480 rerep: inconclusive; KB-V1 cytotox: inactive

What do the screens show for `Cc1[nH][nH]c(=O)c1C(c1c(C)[nH][nH]c1=O)c1cn(Cc2cccc3ccccc23)c2ccccc12`?
HT1080-NT tox: inconclusive; KB-3-1 cytotox: inconclusive; HT1080 IDH1KD tx: inconclusive; MCF10A rerep: inconclusive; SW480 rerep: inconclusive; KB-V1 cytotox: 21µM

What do the screens show for `CCOC(=O)C1=C(C)N(c2ccc(OCC)cc2)C(=O)/C1=C\c1ccco1`?
HT1080-NT tox: inactive; KB-3-1 cytotox: inactive; HT1080 IDH1KD tx: inconclusive; MCF10A rerep: 16.4µM; SW480 rerep: inactive; KB-V1 cytotox: inactive

Results for Cc1ccc(N(C(=O)Cc2c[nH]c3ccccc23)C(C(=O)NC2CCCCC2)c2ccco2)cc1 (configuration not stated) ?
HT1080-NT tox: inconclusive; KB-3-1 cytotox: inconclusive; HT1080 IDH1KD tx: inconclusive; MCF10A rerep: inconclusive; SW480 rerep: inconclusive; KB-V1 cytotox: 16.4µM

Results for Clc1ccccc1-c1ccc(/C=N/n2cnnc2)o1 ?
HT1080-NT tox: inactive; KB-3-1 cytotox: 5.8µM; HT1080 IDH1KD tx: inactive; MCF10A rerep: inactive; SW480 rerep: inactive; KB-V1 cytotox: 3.3µM

What do the screens show for `O=C(O)c1ccc(F)c(S(=O)(=O)Nc2ccccc2Cl)c1`?
HT1080-NT tox: inactive; KB-3-1 cytotox: inactive; HT1080 IDH1KD tx: inactive; MCF10A rerep: inactive; SW480 rerep: inactive; KB-V1 cytotox: inactive

How did O=C(COC(=O)c1cc([N+](=O)[O-])ccc1NCCO)c1ccccc1 do in these assays?
HT1080-NT tox: inactive; KB-3-1 cytotox: inconclusive; HT1080 IDH1KD tx: inactive; MCF10A rerep: inactive; SW480 rerep: inconclusive; KB-V1 cytotox: 21µM

What do the screens show for `O=C(c1cccc(N2C(=O)C3CC=CCC3C2=O)c1)N1CCCCCC1` (configuration not stated)?
HT1080-NT tox: inactive; KB-3-1 cytotox: inactive; HT1080 IDH1KD tx: inactive; MCF10A rerep: inactive; SW480 rerep: inactive; KB-V1 cytotox: inconclusive

What do the screens show for `CC(C)(C)C(=O)Nc1ccc(S(=O)(=O)NC2=NCCCCC2)cc1`?
HT1080-NT tox: inactive[9.24 µM]; KB-3-1 cytotox: inactive; HT1080 IDH1KD tx: inactive; MCF10A rerep: inactive; SW480 rerep: inactive; KB-V1 cytotox: inconclusive

What do the screens show for `NC(=O)c1ccsc1NC(=O)COC(=O)Cc1ccsc1`?
HT1080-NT tox: inactive; KB-3-1 cytotox: inactive; HT1080 IDH1KD tx: inactive; MCF10A rerep: inactive; SW480 rerep: inactive; KB-V1 cytotox: inactive

Results for Cc1cc(C)c(S(=O)(=O)N2CCCOC2CNC(=O)C(=O)NCCc2c[nH]c3ccccc23)c(C)c1 (configuration not stated) ?
HT1080-NT tox: inactive; KB-3-1 cytotox: inactive; HT1080 IDH1KD tx: inactive; MCF10A rerep: inactive; SW480 rerep: inactive; KB-V1 cytotox: 16µM

Results for CN(Cc1ccccc1)C(=O)COC(=O)c1cc(-c2ccc(Cl)s2)nc2ccccc12 ?
HT1080-NT tox: inactive; KB-3-1 cytotox: inactive; HT1080 IDH1KD tx: inactive; MCF10A rerep: inconclusive; SW480 rerep: inactive; KB-V1 cytotox: inactive

How did O=C(COc1ccccc1)Nc1ccc(-c2nnc(-c3ccco3)o2)cc1 do in these assays?
HT1080-NT tox: 9.2µM; KB-3-1 cytotox: inactive; HT1080 IDH1KD tx: 12µM; MCF10A rerep: inactive; SW480 rerep: inactive; KB-V1 cytotox: inactive

Results for CCc1nn(C(C)C(=O)Nc2cccc(C)c2C)c(=O)c2cc3occc3n12 (configuration not stated) ?
HT1080-NT tox: inactive; KB-3-1 cytotox: inconclusive; HT1080 IDH1KD tx: inactive; MCF10A rerep: inactive; SW480 rerep: inactive; KB-V1 cytotox: inconclusive

How did CC1(C(=O)NCc2ccco2)Cc2c(-c3ccccc3)ccnc2O1 (configuration not stated) do in these assays?
HT1080-NT tox: inconclusive; KB-3-1 cytotox: 8.2µM; HT1080 IDH1KD tx: inconclusive; KB-V1 cytotox: 7.31µM

Results for CCOC(=O)c1sc2nc(C)nc(N3CCCCC3C)c2c1C (configuration not stated) ?
HT1080-NT tox: inactive; KB-3-1 cytotox: inactive; HT1080 IDH1KD tx: inactive; MCF10A rerep: 18µM; SW480 rerep: inactive; KB-V1 cytotox: inactive

Results for Cc1ccc(NC(=S)NC(=O)c2ccc(-c3ccc(Cl)cc3)o2)c(O)c1 ?
HT1080-NT tox: inconclusive; KB-3-1 cytotox: inconclusive; HT1080 IDH1KD tx: inconclusive; MCF10A rerep: inconclusive; SW480 rerep: inactive; KB-V1 cytotox: inconclusive

Results for CC(C)Cc1ccc(C(C)CC2=CCC(CN(C)C)C2=O)cc1 (configuration not stated) ?
HT1080-NT tox: inconclusive; KB-3-1 cytotox: inconclusive; HT1080 IDH1KD tx: inconclusive; MCF10A rerep: 6.5µM; SW480 rerep: inconclusive; KB-V1 cytotox: inconclusive

What do the screens show for `Cc1cccc(C(=O)Nc2ccc(N3CCN(c4ccc(C(F)(F)F)cn4)CC3)nc2)c1`?
HT1080-NT tox: inactive; KB-3-1 cytotox: inactive; HT1080 IDH1KD tx: inactive; MCF10A rerep: inactive; SW480 rerep: inactive; KB-V1 cytotox: inactive

What do the screens show for `CCSC1=N/C(=C\c2ccccc2)C(=O)N1`?
HT1080-NT tox: inactive; KB-3-1 cytotox: inactive; HT1080 IDH1KD tx: inactive; MCF10A rerep: inactive; SW480 rerep: inactive; KB-V1 cytotox: inactive

How did Cc1ccc(C2Nc3ccccc3-n3c(-c4ccccc4)c4c(=O)n(C)c(=O)n(C)c4c32)o1 (configuration not stated) do in these assays?
KB-3-1 cytotox: inactive; KB-V1 cytotox: inactive

How did C=CCNC(=O)C1CCN(c2ccc(S(=O)(=O)N3CCOCC3)cc2[N+](=O)[O-])CC1 do in these assays?
HT1080-NT tox: inactive; KB-3-1 cytotox: inactive; HT1080 IDH1KD tx: inactive; MCF10A rerep: inactive; SW480 rerep: inactive; KB-V1 cytotox: inactive

Results for O=c1c2ccccc2[nH]c(=S)n1Cc1ccccc1Cl ?
HT1080-NT tox: inactive; KB-3-1 cytotox: inactive; HT1080 IDH1KD tx: inactive; MCF10A rerep: inactive; SW480 rerep: inactive; KB-V1 cytotox: inactive

Results for CC(C)c1ccc(CC(=O)N2CCC2(C)C(=O)Nc2ccccc2)cc1 (configuration not stated) ?
HT1080-NT tox: inactive; KB-3-1 cytotox: inactive; HT1080 IDH1KD tx: inactive; KB-V1 cytotox: inactive

What do the screens show for `O=C(Nc1nc(-c2ccccc2)cs1)C1CCCN(S(=O)(=O)c2ccccc2)C1` (configuration not stated)?
HT1080-NT tox: inconclusive; KB-3-1 cytotox: inactive; HT1080 IDH1KD tx: inconclusive; MCF10A rerep: 8.2µM; SW480 rerep: inconclusive; KB-V1 cytotox: inconclusive

How did O=S(=O)(Nc1ccc(O)c(Sc2nc3ccccc3s2)c1)c1ccc(Cl)cc1 do in these assays?
HT1080-NT tox: inactive; KB-3-1 cytotox: inconclusive; HT1080 IDH1KD tx: inactive; MCF10A rerep: 21µM; SW480 rerep: inactive; KB-V1 cytotox: 16µM

Assay outcomes: PubChem, National Center for Advancing Translational Sciences (NCATS)
